# Results from publication PMC8384837, “Expanding the binding specificity for RNA recognition by a PUF domain”.
# Where a chain is given by its changes, count along the chain named.
# Columns and labels:
# Experiment in all cases: yeast three-hybrid, YBZ-1, SC-Leu-His + 0.5 mM 3-AT, 4 days
# Settings in all cases: tags: N-Gal4 AD-HA kept; label: inside an RPR1-promoter hybrid RNA with tandem MS2 sites; ssRNA
# PUM1 PUF domain R6-FHR = target: T1, PUM1 PUF domain R6-FHR (Homo sapiens, UniProt Q14671 828-1176, N1043F;Y1044H;Q1047R)
# T1 sequence: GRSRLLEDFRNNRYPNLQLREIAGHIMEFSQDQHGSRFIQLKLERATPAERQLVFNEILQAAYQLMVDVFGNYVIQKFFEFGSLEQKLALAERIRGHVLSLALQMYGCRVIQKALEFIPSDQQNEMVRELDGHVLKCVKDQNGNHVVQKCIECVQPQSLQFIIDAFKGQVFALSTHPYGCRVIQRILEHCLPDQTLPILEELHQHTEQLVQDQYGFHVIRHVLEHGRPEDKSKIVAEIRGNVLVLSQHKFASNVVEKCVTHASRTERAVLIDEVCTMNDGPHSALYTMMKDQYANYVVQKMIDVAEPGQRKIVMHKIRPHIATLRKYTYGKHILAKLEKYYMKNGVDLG
# Procedure, shortened: (§1)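 Pumilio-1 PUF domain libraries, randomized at the three base-contacting residues of each repeat, were co-expressed with matching RNA elements from a centromeric plasmid in strain YBZ-1, which carries a LexA–MS2 coat fusion and a HIS3 reporter. Transformants grew for four days on SC-Leu (input) or on SC-Leu-His + 0.5 mM 3-AT (selection), and the repeat regions were PCR-amplified and Illumina-sequenced. The interaction score is the log change in variant frequency from input to selection. That logarithm is base 2, with a pseudocount of 1 where a variant was absent.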
# PUM1 PUF domain R6-LYM = target: T2, PUM1 PUF domain R6-LYM (Homo sapiens, UniProt Q14671 828-1176, N1043L;Q1047M)
# T2 sequence: T1 sequence with F216L, H217Y, R220M
# Procedure, shortened: as §1
# PUM1 PUF domain R6-AFF = target: T3, PUM1 PUF domain R6-AFF (Homo sapiens, UniProt Q14671 828-1176, N1043A;Y1044F;Q1047F)
# T3 sequence: T1 sequence with F216A, H217F, R220F
# Procedure, shortened: as §1
# PUM1 PUF domain R8-NFR = PUM1 PUF domain R8-NFR (Homo sapiens, UniProt Q14671 828-1176, Y1123F;Q1126R)
# Procedure, shortened: as §1
# PUM1 PUF domain R3-MRL = PUM1 PUF domain R3-MRL (Homo sapiens, UniProt Q14671 828-1176, C935M;Q939L)
# Procedure, shortened: as §1
# PUM1 PUF domain R3-MRT = PUM1 PUF domain R3-MRT (Homo sapiens, UniProt Q14671 828-1176, C935M;Q939T)
# Procedure, shortened: as §1
# PUM1 PUF domain R8-PWC = PUM1 PUF domain R8-PWC (Homo sapiens, UniProt Q14671 828-1176, N1122P;Y1123W;Q1126C)
# Procedure, shortened: as §1
# PUM1 PUF domain R6-SRQ = target: T4, PUM1 PUF domain R6-SRQ (Homo sapiens, UniProt Q14671 828-1176, N1043S;Y1044R)
# T4 sequence: T1 sequence with F216S, H217R, R220Q
# Procedure, shortened: as §1
# PUM1 PUF domain R5-RQK = PUM1 PUF domain R5-RQK (Homo sapiens, UniProt Q14671 828-1176, C1007R;R1008Q;Q1011K)
# Procedure, shortened: as §1
sequence,measurement,setting,value
GGCUAGAACUAGUGGAUCCCCCGGCGCCCGGCGGCUCGAGCCCGGGUAAGUGUAAAUAGUCUGCAUGCCGCCGGGCGCCAUGCCUGCAGGUCGACUCUAGAAAACAUG,binding signal,PUM1 PUF domain R6-FHR,3.45 log2 enrichment (interaction score)
same,binding signal,PUM1 PUF domain R6-LYM,5.36 log2 enrichment (interaction score)
same,binding signal,PUM1 PUF domain R6-AFF,5.23 log2 enrichment (interaction score)
same,binding signal,PUM1 PUF domain R8-NFR,3.8 log2 enrichment (interaction score)
GGCUAGAACUAGUGGAUCCCCCGGCGCCCGGCGGCUCGAGCCCGGGUAAGUGUAAUUAGUCUGCAUGCCGCCGGGCGCCAUGCCUGCAGGUCGACUCUAGAAAACAUG,binding signal,PUM1 PUF domain R3-MRL,1.67 log2 enrichment (interaction score)
same,binding signal,PUM1 PUF domain R3-MRT,3.61 log2 enrichment (interaction score)
GGCUAGAACUAGUGGAUCCCCCGGCGCCCGGCGGCUCGAGCCCGGGUAAGUGUAAGUAGUCUGCAUGCCGCCGGGCGCCAUGCCUGCAGGUCGACUCUAGAAAACAUG,binding signal,PUM1 PUF domain R3-MRL,2.68 log2 enrichment (interaction score)
GGCUAGAACUAGUGGAUCCCCCGGCGCCCGGCGGCUCGAGCCCGGGUAAGCGUAAAUAGUCUGCAUGCCGCCGGGCGCCAUGCCUGCAGGUCGACUCUAGAAAACAUG,binding signal,PUM1 PUF domain R8-PWC,2.98 log2 enrichment (interaction score)
same,binding signal,PUM1 PUF domain R8-NFR,3.71 log2 enrichment (interaction score)
GGCUAGAACUAGUGGAUCCCCCGGCGCCCGGCGGCUCGAGCCCGGGUAAGUGAAAAUAGUCUGCAUGCCGCCGGGCGCCAUGCCUGCAGGUCGACUCUAGAAAACAUG,binding signal,PUM1 PUF domain R6-SRQ,3.17 log2 enrichment (interaction score)
GGCUAGAACUAGUGGAUCCCCCGGCGCCCGGCGGCUCGAGCCCGGGUAAGUGUUAAUAGUCUGCAUGCCGCCGGGCGCCAUGCCUGCAGGUCGACUCUAGAAAACAUG,binding signal,PUM1 PUF domain R5-RQK,4.75 log2 enrichment (interaction score)
GGCUAGAACUAGUGGAUCCCCCGGCGCCCGGCGGCUCGAGCCCGGGUAAGUGUCAAUAGUCUGCAUGCCGCCGGGCGCCAUGCCUGCAGGUCGACUCUAGAAAACAUG,binding signal,PUM1 PUF domain R5-RQK,3.94 log2 enrichment (interaction score)
